Compounds with a hit are over-represented: about 19% of the library has one in this group of screens.
IL-1B inflam inh = qHTS for Inhibitors of Inflammasome Signaling: IL-1-beta AlphaLISA Primary Screen; THP-1 LPS/ATP IL-1B secretion, AlphaLISA, 16 h; stronger effect = lower value; activity change, % at 57.5 µM; 4.7% of 360,000 active; AID 743279, 2014; in the data active means activity change below about -50%; inconclusive means mostly about -30% to -49%
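Secreted IL-1B measured by AlphaLISA bead assay after 16 h compound exposure of THP-1 cells; compounds (final up to 57.5 uM) added 1 h before LPS (250 ng/mL) and ATP (1.25 mM) stimulation; lower signal means less secretion.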
ELG1 DNA repair = qHTS screen for small molecules that inhibit ELG1-dependent DNA repair in human embryonic kidney (HEK293T) cells expressing luciferase-tagged ELG1; 2.3% of 330,000 active; Potency, µM (highest dose often 46.1 µM), inactives show at the highest dose activity change, negative = inhibition, usual class: inhibitors; HEK293T ELG1-luciferase reporter, luminescence, 16 h; DNA damage induced by 5-fluorouridine; further: potency means the concentration at half of the fitted maximal effect; nearly all actives have a fitted effect of over 55% in size
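5-Fluorouridine DNA damage + compound/DMSO, 2,000 cells/well, 16 h, 37 °C/5% CO2. ONE-Glo, 30 min RT, luminescence. Readout = decrease in reporter signal.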
HT1080 IDH1KD tx = qHTS for induction of synthetic lethality in tumor cells producing 2HG: qHTS for the HT-1080-IDH1KD cell line; 2% of 360,000 active; HT-1080 IDH1 knockdown viability, ATP luminescence, 48 h; AID 686971, 2013; Potency, µM (doses to about 46.1 µM), without a hit: at the top dose activity, negative = toxicity, actives largely listed as cytotoxic;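 further: potency means the concentration at half of the fitted maximal effect; 0% = DMSO wells and -100% = cell-free medium wells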
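After a 2 h attachment period, IDH1KD HT-1080 cells took pin-transferred compound for 48 h at 37 °C; ATP-based luminescence after 10 min room-temperature reagent incubation reported viability.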
DT40 TDP1 CPT = qHTS for Inhibitors of human tyrosyl-DNA phosphodiesterase 1 (TDP1): qHTS in cells in presence of CPT; AID 686979, 2013; 12% of 420,000 active; chicken DT40 Tdp1-/-;hTDP1 cells + 20 nM CPT, ATP luminescence, 48 h; Potency, µM (top dose mostly 46.2 µM), without a hit: top-dose activity change, negative = growth inhibition, most hits filed as inhibitors; further: potency means the concentration at half of the fitted maximal effect; nearly all actives have a fitted effect of over 55% in size
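Cell growth measured by CellTiter-Glo luminescence after a minimum 48 h, 37 C compound exposure with 20 nM CPT in Tdp1-knockout DT40 cells stably expressing hTDP1, seeded 400/well; qHTS titration format.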
HT1080-NT tox = qHTS for induction of synthetic lethality in tumor cells producing 2HG: qHTS for the HT-1080-NT fibrosarcoma cell line | HT-1080-NT fibrosarcoma viability, CellTiter-Glo ATP luminescence, 48 h | 1.6% of 360,000 active | Potency, µM (series often up to 46.1 µM), without a hit: at the highest dose activity, negative = less viability, usual class: cytotoxic;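 further: NT is the 2HG producing partner of a matched IDH1 knockdown line; potency means the concentration at half of the fitted maximal effect; 0% = DMSO-treated cells and -100% = media-only wells without cells; nearly all actives have a fitted effect of over 55% in size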
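Fibrosarcoma NT cells, 750 per well in 5% FBS RPMI, were exposed to compound for 48 hours. Viability: CellTiter-Glo luminescence.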
DT40 TDP1 no CPT = qHTS for Inhibitors of human tyrosyl-DNA phosphodiesterase 1 (TDP1): qHTS in cells in absence of CPT; Potency, µM (titrated, usually from 46.2 µM), without a hit: at the highest dose activity change, negative = growth inhibition, most hits filed as inhibitors; DT40 Tdp1-/- hTDP1 cells, no CPT, ATP luminescence, 48 h; 15% of 420,000 active; further: potency means the concentration at half of the fitted maximal effect; nearly all actives have a fitted effect of over 55% in size
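Luminescent ATP content (CellTiter-Glo) served as the growth readout. Knockout chicken DT40 cells expressing human TDP1 were exposed to compounds without camptothecin for a minimum 48 hr at 37 °C.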
* = called active by the depositor; ! = a repeat was not active. Unless noted, the call rests on the fitted dose curve; in most records, active means well fitted curve in the direction sought with a large enough effect; inconclusive means small, poorly fitted or top-dose-only effect, or another doubt; inactive means no such curve, though single readings can be large; an effect the other way counts as inactive or inconclusive. Unless noted, on the % scale 0 is the no-effect control and ±100 the full control effect.

`Cc1cc(C)n(-c2nc(NCc3cccnc3)c3c4c(sc3n2)COC(C)(C)C4)n1` gave IL-1B inflam inh inconclusive, ELG1 DNA repair inconclusive, HT1080 IDH1KD tx 23µM*, DT40 TDP1 CPT inconclusive, HT1080-NT tox inconclusive and DT40 TDP1 no CPT inconclusive.
Screening COc1ccc(/C=N/Nc2cc(C)nc(-n3nc(C)cc3C)n2)c(OC)c1 returned IL-1B inflam inh -104*, ELG1 DNA repair -1%, HT1080 IDH1KD tx 9.2µM*, DT40 TDP1 CPT 1.5µM*, HT1080-NT tox inconclusive and DT40 TDP1 no CPT 1.6µM*.
COc1cccc(CC(=O)n2nc(N)c3cc4ccc(OC)cc4nc32)c1 was read as IL-1B inflam inh 63, ELG1 DNA repair 9.2µM*, HT1080 IDH1KD tx -1%, DT40 TDP1 CPT -10%, HT1080-NT tox 4% and DT40 TDP1 no CPT -27%.
For O=C(O)/C=C/c1ccc2ccccc2c1 the results were DT40 TDP1 CPT 2% and DT40 TDP1 no CPT -2%.
`O=C(C1CCC1)N1CCN(c2ccc(Cl)cc2)CC1` gave IL-1B inflam inh -11, ELG1 DNA repair 3%, HT1080 IDH1KD tx 6%, DT40 TDP1 CPT -7%, HT1080-NT tox 10% and DT40 TDP1 no CPT inconclusive.
`COc1ccccc1NC(=O)NCCN1CCN(c2cccc(Cl)c2)CC1` gave IL-1B inflam inh inconclusive, ELG1 DNA repair 2%, HT1080 IDH1KD tx -10%, DT40 TDP1 CPT inconclusive, HT1080-NT tox -13% and DT40 TDP1 no CPT 23µM*!.
COc1ccc(C2CC(c3ccc(OC)c(OC)c3)=NN2S(C)(=O)=O)cc1 (stereo not drawn) was read as IL-1B inflam inh 46, ELG1 DNA repair inconclusive, HT1080 IDH1KD tx -14%, DT40 TDP1 CPT 18µM*, HT1080-NT tox -6% and DT40 TDP1 no CPT inconclusive.
COc1ccc(C2=NN(C(C#N)c3ccc(OC)cc3)C(c3ccccc3)C2)cc1 (stereo not drawn) was read as IL-1B inflam inh 19, ELG1 DNA repair inconclusive, HT1080 IDH1KD tx -10%, DT40 TDP1 CPT inconclusive, HT1080-NT tox -1% and DT40 TDP1 no CPT inconclusive.
`CSc1nc(N)nc2c1ncn2CC(=O)NCCCc1ccccc1` gave IL-1B inflam inh 27, ELG1 DNA repair inconclusive, HT1080 IDH1KD tx -2%, DT40 TDP1 CPT inconclusive, HT1080-NT tox -7% and DT40 TDP1 no CPT 15µM*.
`CC(=O)O[C@@]12CO[C@@H]1C[C@H](O)[C@@]1(C)C(=O)[C@H](O)C3=C(C)[C@@H](OC(=O)[C@H](O)[C@@H](NC(=O)OC(C)(C)C)c4ccccc4)C[C@@](O)([C@@H](OC(=O)c4ccccc4)[C@H]21)C3(C)C` gave DT40 TDP1 CPT 0.0011µM* and DT40 TDP1 no CPT 0.0012µM*.
CCOc1ccc2ccccc2c1/C=N/NC(=O)c1ccncc1 was read as IL-1B inflam inh 1, ELG1 DNA repair 3%, HT1080 IDH1KD tx 12%, DT40 TDP1 CPT 3%, HT1080-NT tox 13% and DT40 TDP1 no CPT -22%.
Cn1c(SCc2ccc(Br)cc2)nc2ccccc2c1=O was read as IL-1B inflam inh -1, ELG1 DNA repair -22%, HT1080 IDH1KD tx -25%, DT40 TDP1 CPT inconclusive, HT1080-NT tox -27% and DT40 TDP1 no CPT 12µM*.
`Cc1cc(C(=O)N2CCC2(C)C(=O)O)c(C)o1` (stereo not drawn) gave IL-1B inflam inh 6, HT1080 IDH1KD tx 14%, DT40 TDP1 CPT -4%, HT1080-NT tox 5% and DT40 TDP1 no CPT -3%.
Screening O=C(Nc1ccc(N2CCN(C(=O)c3ccccc3)CC2)cc1)c1ccc(Br)o1 returned IL-1B inflam inh -54*, ELG1 DNA repair inconclusive, HT1080 IDH1KD tx 6%, DT40 TDP1 CPT 16µM*, HT1080-NT tox 2% and DT40 TDP1 no CPT inconclusive.
For CC(C)C[C@H]1CN(CCCC[C@H]2CNC(=O)C(=O)N2CCC2CCCCC2)C(=O)C(=O)N1CCc1ccccc1 the results were IL-1B inflam inh inconclusive, HT1080 IDH1KD tx 29%, DT40 TDP1 CPT inconclusive, HT1080-NT tox 26% and DT40 TDP1 no CPT 18µM*.
COc1ccc(/C=C/C(=O)Nc2ccc3nc4n(c(=O)c3c2)CCCC4)cc1OC was read as IL-1B inflam inh 3, ELG1 DNA repair -1%, HT1080 IDH1KD tx inconclusive, DT40 TDP1 CPT -8%, HT1080-NT tox inconclusive and DT40 TDP1 no CPT -1%.
O=C(c1ccc(-c2ccccc2)cc1)C1CCCN(C(=O)c2ccncc2)C1 (stereo not drawn) was read as IL-1B inflam inh -14, ELG1 DNA repair 7%, HT1080 IDH1KD tx -29%, DT40 TDP1 CPT 3.7µM*, HT1080-NT tox -19% and DT40 TDP1 no CPT inconclusive.
Screening O=C(O)Cn1cnc2c(OCc3ccccc3)ncnc21 returned IL-1B inflam inh 15, ELG1 DNA repair 10%, HT1080 IDH1KD tx 7%, DT40 TDP1 CPT 2%, HT1080-NT tox 5% and DT40 TDP1 no CPT -8%.
For COc1ccccc1N(CC(=O)NCCSc1ccc(Cl)cc1)S(C)(=O)=O the results were IL-1B inflam inh 5, ELG1 DNA repair -14%, HT1080 IDH1KD tx -16%, DT40 TDP1 CPT -7%, HT1080-NT tox 6% and DT40 TDP1 no CPT -21%.
For CCc1ccc(NC(=O)C2CCN(S(=O)(=O)c3cccc(-c4noc(C)n4)c3)CC2)cc1 the results were DT40 TDP1 CPT 21µM* and DT40 TDP1 no CPT 15µM*.
For Cc1ccc(-c2cc(O)cc3sc(=O)oc23)cc1C the results were IL-1B inflam inh -1, ELG1 DNA repair inconclusive, HT1080 IDH1KD tx -2%, DT40 TDP1 CPT inconclusive, HT1080-NT tox inconclusive and DT40 TDP1 no CPT 21µM*.
CN(NS(=O)(=O)c1ccc(Cl)cc1)c1ncc(C(F)(F)F)cc1Cl was read as IL-1B inflam inh -6, ELG1 DNA repair -3%, HT1080 IDH1KD tx -2%, DT40 TDP1 CPT inconclusive, HT1080-NT tox -1% and DT40 TDP1 no CPT inconclusive.
`CC1CC(C)CN(c2ccc([N+](=O)[O-])cc2-c2nn[nH]n2)C1` (stereo not drawn) gave IL-1B inflam inh 0, ELG1 DNA repair 2%, HT1080 IDH1KD tx 9%, DT40 TDP1 CPT 2%, HT1080-NT tox 9% and DT40 TDP1 no CPT -14%.

High-throughput results deposited in PubChem by National Center for Advancing Translational Sciences (NCATS).
